Pf Dd2 growth: P. falciparum Dd2 growth inhibitors, primary screen, SYBR Green fluorescence, single dose replicates; 72 h; stronger effect = lower value; activity change, % at 10 µM; 2.3% of 94,000 active; in the data active = activity change below about -80%; inconclusive = no clear call, values can overlap the other calls
T cruzi growth-1: T. cruzi intracellular proliferation inhibitors, primary screen, cell-based, beta-gal Tulahuen parasites, NIH3T3 host, luminescence; T. cruzi beta-gal in NIH3T3, GalScreen luminescence, 90 h; inhibition, % at 8.34 µM; 5.9% of 77,000 active;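 active = mean inhibition above about 93%, with at least 55% of replicates each passing it, limit read from the data, passing the limit was not always enough; inconclusive = only one of those two conditions holds; inactive = neither condition holds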
C diff HTS: C. difficile growth inhibitors, primary screen, HTS | AID 1259249, 2017 | 0.25% of 86,000 active | Clostridium difficile clinical isolate growth, OD600, 24 h; stronger effect = lower value | growth activity, negative = inhibition, % at 16 µg/mL (by protocol);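 active = mean growth activity at or below -80% and every replicate also at or below -80%; inconclusive = mean at or below -80% but some replicate above -80%; inactive = mean growth activity above -80%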;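 also: 0% = DMSO wells and -100% = levofloxacin 16 µg/mL wells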
T cruzi growth-2: T. cruzi intracellular proliferation inhibitors, confirmation, cell-based, NIH3T3 host, beta-gal parasite, luminescence, cherry-pick | shares compounds with T cruzi growth-1 | T. cruzi beta-gal in NIH3T3, GalScreen luminescence, 90 h | inhibition, % at 8.35 µM | 72% of 5,600 active;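 active = mean replicate inhibition above about 95% and at least 55% of replicates individually reaching it, limit read from the data; inconclusive = only one of the two criteria is met; inactive = neither criterion is met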
T cruzi growth-3: inhibitors of intracellular T. cruzi replication, confirmation, NIH3T3 host cells, beta-gal parasites, cherry-pick, set 2; inhibition, % at 2.09 µM; shares compounds with T cruzi growth-1; T. cruzi beta-gal in NIH3T3, GalScreen luminescence, 90 h; 21% of 5,600 active;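 active = mean inhibition above about 95%, with at least 55% of replicates also reaching it, limit read from the data; inconclusive = meets just one of the two conditions; inactive = meets neither condition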;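 also: plate controls were neutral control median for no effect and positive control median for full effect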
NIH3T3 tox: cytotoxicity in mouse NIH/3T3 fibroblasts, confirmation, cytotoxicity control for T. cruzi proliferation inhibitor project, cell-based, cherry-pick, single point. shares compounds with T cruzi growth-1. NIH/3T3 viability, CellTiter-Glo ATP luminescence, 90 h. cytotoxicity (signal decrease), % at 8.35 µM. 14% of 5,600 active;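 active = mean signal decrease across replicates above about 35% based on untreated-well scatter, with enough replicates individually passing, limit read from the data; inconclusive = no rule stated though some were filed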;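 also: 0% = median of neutral control wells and 100% = median of positive control wells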
3T3 cytotox 2: NIH/3T3 fibroblast cytotoxicity, confirmation, cytotoxicity control, cell-based, cherry-pick, single point, set 2; shares compounds with T cruzi growth-1; NIH/3T3 viability, CellTiter-Glo ATP luminescence, 90 h; inhibition, % at 24.9 µM; 56% of 5,600 active; AID 651744, 2012;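 active = mean loss of cell viability signal at or above a set limit, and enough replicates individually reaching it; inconclusive = meets only the mean limit or only the replicate share; inactive = meets neither condition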;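 also: 0% = median of neutral control wells and 100% = median of positive control wells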
* = called active by the depositor; u = inconclusive; x = no result shown. Compounds with a hit are over-represented: about 6.8% of the library has one in this group of screens.

SMILES	Pf Dd2 growth	T cruzi growth-1	C diff HTS	T cruzi growth-2	T cruzi growth-3	NIH3T3 tox	3T3 cytotox 2
O=C(C[C@@H]1CC[C@@H](NS(=O)(=O)c2ccc(F)cc2)[C@H](CO)O1)N1CCc2ccccc2C1	14	104*	0	0	9	-15	7
C[C@@H]1CN([C@H](C)CO)C(=O)c2cc(NC(=O)c3ccccc3)ccc2O[C@@H](C)CCCCO[C@@H]1CN(C)S(=O)(=O)c1ccccc1	-72	24	x	x	x	x	x
COc1ccc(NC(=O)Nc2ccc3c(c2)CC(=O)N([C@@H](C)CO)C[C@@H](C)[C@H](CN(C)Cc2ccncc2)O3)cc1	-1	x	-5	x	x	x	x
O=C(C[C@H]1C=C[C@@H](NC(=O)Nc2cc(F)ccc2F)[C@H](CO)O1)Nc1ccccc1	20	-10	x	x	x	x	x
O=C(C[C@H]1CC[C@H]2[C@@H](COC[C@H](O)CN2Cc2ccccc2F)O1)N[C@@H]1CCN(Cc2ccccc2)C1	-52	90	x	x	x	x	x
CCC(=O)N1CCCCN2[C@H](C1)[C@H](c1ccc(-c3cccnc3)cc1)[C@@H]2CO	-78	113*	-6	34	0	6	-9
C[C@@H]1CCCCO[C@H](CN(C)C(=O)Nc2ccc(C(F)(F)F)cc2)[C@@H](C)CN([C@H](C)CO)C(=O)c2cc(NS(=O)(=O)c3ccc(Cl)cc3)ccc2O1	-57	104*	-5	99*	58	7	22
CCS(=O)(=O)N1CCCCN2[C@H](CO)[C@@H](c3ccc(-c4ccccc4F)cc3)[C@H]2C1	-15	84	-5	x	x	x	x
COc1ccc2c3c(n(C)c2c1)[C@H](CO)N(CC1CC1)CC31CCN(C(C)=O)CC1	44	x	x	x	x	x	x
COCC(=O)N1CCCCN2[C@H](C1)[C@@H](c1ccc(-c3ccc(C)cc3)cc1)[C@@H]2CO	8	-9	-10	x	x	x	x
CN(C)C(=O)c1cccc(-c2ccc3c(c2)[C@@H]2[C@@H](CCN2S(=O)(=O)c2cn(C)cn2)[C@@H](CO)N3)c1	16	u	-8	103*	40	14	-9
C[C@@H]1CCCCO[C@@H](CN(C)C(=O)CCCN(C)C)[C@H](C)CN([C@@H](C)CO)C(=O)c2cc(N(C)C)ccc2O1	24	27	-2	x	x	x	x
CC(C)NC(=O)N(C)C[C@H]1Oc2cc(-c3ccncc3)ccc2S(=O)(=O)N([C@@H](C)CO)C[C@@H]1C	-19	110*	0	85	38	-16	13
CCC(=O)N[C@@H]1CC[C@@H](CC(=O)NCC2CCCCC2)O[C@@H]1CO	6	29	x	x	x	x	x
COc1ccccc1NC(=O)Nc1ccc2c(c1)OC[C@@H](C)N(Cc1ccccc1Cl)C[C@@H](C)[C@H](OC)CN(C)C2=O	-97*	127*	x	104*	112*	1	14
COc1ccc(S(=O)(=O)N(C)C[C@H]2Oc3ccc(NC(=O)Cn4cnnn4)cc3C(=O)N([C@H](C)CO)C[C@@H]2C)cc1	1	-80	-1	x	x	x	x
Cc1ccc(S(=O)(=O)N(C)C[C@@H]2OCCCC[C@H](C)Oc3ccc(NS(=O)(=O)c4ccc(F)cc4)cc3C(=O)N([C@@H](C)CO)C[C@H]2C)cc1	-45	93	1	x	x	x	x
COCC#Cc1ccc([C@@H]2[C@@H](CO)N3CCCCN(S(=O)(=O)c4ccccc4C)C[C@H]23)cc1	-49	1	7	x	x	x	x
C[C@H](CO)N1C[C@H](C)[C@H](CN(C)C(=O)Cc2ccncc2)Oc2ncc(C#Cc3ccccc3F)cc2C1=O	-43	63	2	x	x	x	x
C/C=C/c1cnc2c(c1)C(=O)N([C@@H](C)CO)C[C@H](C)[C@H](CN(C)C(=O)NC1CCCCC1)O2	22	80	1	x	x	x	x
Cc1ccc(S(=O)(=O)Nc2cccc3c2O[C@@H](CN(C)Cc2ccc(C(=O)Nc4ccccc4N)cc2)[C@@H](C)CN([C@@H](C)CO)C3=O)cc1	-70	x	8	x	x	x	x
C[C@@H](O)C#Cc1ccc([C@H]2[C@H](CO)N3CCCCN(C(=O)c4ccncc4)C[C@@H]23)cc1	6	8	-3	x	x	x	x
C[C@@H]1CN([C@H](C)CO)C(=O)Cc2cc(NC(=O)CCC(F)(F)F)ccc2O[C@@H]1CN(C)Cc1ccc(C(=O)Nc2ccccc2N)cc1	-53	65	-1	x	x	x	x
CO[C@@H]1CN(C)C(=O)c2ccc(NS(C)(=O)=O)cc2OC[C@@H](C)N(CC2CCCCC2)C[C@H]1C	-6	1	x	x	x	x	x
CN1C(=O)c2cc(NS(=O)(=O)c3ccc(Cl)cc3)ccc2OC[C@@H]2O[C@H](CC(=O)N3CCc4ccccc4C3)CC[C@@H]21	6	107*	4	108*	58	-1	8
SMILES	Pf Dd2 growth	T cruzi growth-1	C diff HTS	T cruzi growth-2	T cruzi growth-3	NIH3T3 tox	3T3 cytotox 2
Cc1ccc(S(=O)(=O)N(C)C[C@@H]2OCCCC[C@H](C)Oc3ccc(NC(=O)c4ccccc4)cc3C(=O)N([C@H](C)CO)C[C@@H]2C)cc1	-72	95*	x	104*	55	-14	u
Cc1ccc(S(=O)(=O)N(C)C[C@H]2OCCCC[C@H](C)Oc3ccc(NS(=O)(=O)c4ccc(F)cc4)cc3C(=O)N([C@H](C)CO)C[C@@H]2C)cc1	-49	103	-2	x	x	x	x
COc1ccc2c3c(n(C)c2c1)[C@H](CO)N(C(=O)C1CCOCC1)CC31CCN(Cc2cccc(F)c2)CC1	-20	x	8	x	x	x	x
COc1ccc(S(=O)(=O)Nc2cccc3c2O[C@H](CN(C)C(=O)NC2CCCCC2)[C@H](C)CN([C@@H](C)CO)C3=O)cc1	-38	65	-1	x	x	x	x
C[C@@H]1CN([C@@H](C)CO)C(=O)c2cc(C#CCc3ccccc3)cnc2O[C@@H]1CN(C)C(=O)C1CCC1	-50	23	1	x	x	x	x
CC(C)NC(=O)N1[C@H](C#N)[C@@H](c2ccc(C#CC3CCCC3)cc2)[C@H]1CO	-9	102*	-17	102*	97*	6	37*
C[C@@H](NC(=O)C[C@H]1CC[C@@H]2[C@H](COC[C@H](O)CN2C(=O)Nc2cccc(Cl)c2)O1)c1ccccc1	-2	21	57	x	x	x	x
CCCC(=O)Nc1ccc2c(c1)C(=O)N(C)[C@H]1CC[C@H](CC(=O)NCC3CC3)O[C@H]1CO2	-73	-23	-4	x	x	x	x
C[C@H](CO)N1C[C@H](C)[C@@H](CN(C)C(=O)Nc2ccc(C(F)(F)F)cc2)Oc2ccc(NC(=O)Nc3ccccc3)cc2CC1=O	-64	20	15	x	x	x	x
C[C@@H]1CCCCO[C@H](CN(C)S(=O)(=O)c2ccccc2)[C@@H](C)CN([C@H](C)CO)C(=O)c2cc(NS(=O)(=O)c3cccs3)ccc2O1	x	21	6	x	x	x	x
C[C@H]1CN([C@@H](C)CO)S(=O)(=O)c2ccc(C#CC3CC3)cc2O[C@@H]1CN(C)C(=O)c1ccncc1	-66	86	-13	x	x	x	x
